Data reported in PubChem BioAssay (NCI).
About 79,000 compounds went through this panel and 15% of them were active in at least one assay; those are over-represented in the sample as a whole. A number with no mark means an inactive call. Active and inactive are the calls of the source. Cut-off read from the data, not from the text of the source: active = growth inhibition above about 70%; inactive = the rest.

Key:
[1] = NCI Yeast Anticancer Drug Screen. Data for the rad50 strain (AID 155);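 note: 0% = growth of vehicle-only cultures of the same strain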; details: S. cerevisiae rad50 strain growth inhibition, stronger effect = higher value
Procedure, shortened: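 Growth of the mutant yeast was measured after compound exposure and referenced to vehicle-treated cultures.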

[2] = NCI Yeast Anticancer Drug Screen. Data for the mec2-1 strain (AID 157); details: S. cerevisiae mec2-1 strain, stronger effect = higher value
Procedure, shortened: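 Growth inhibition is read against vehicle-treated controls after compound exposure of the mec2-1 yeast strain, which is defective in DNA damage repair or cell cycle control.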

[3] = NCI Yeast Anticancer Drug Screen. Data for the sgs1 mgt1 strain (AID 161);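 note: 0% = growth of cultures given vehicle only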; details: S. cerevisiae sgs1 mgt1 strain, stronger effect = higher value
Procedure, shortened: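 This yeast growth screen uses a strain with defined DNA-repair lesions; compound-treated growth is compared with vehicle-treated growth.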

[4] = NCI Yeast Anticancer Drug Screen. Data for the cln2 rad14 strain (AID 165);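 note: 0% = growth equal to vehicle treated cultures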; details: S. cerevisiae cln2 rad14 strain, stronger effect = higher value
Procedure, shortened: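 Growth inhibition, relative to vehicle-treated controls, is the read-out. The test organism is a yeast strain with defined genetic alterations, cln2 rad14.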

[5] = NCI Yeast Anticancer Drug Screen. Data for the bub3 strain (AID 167); details: S. cerevisiae bub3 mutant strain, stronger effect = higher value
Procedure, shortened: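 Whole-cell yeast assay. The mutant strain was incubated with compounds, and growth inhibition was determined by comparison with vehicle-treated cells.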

[6] = NCI Yeast Anticancer Drug Screen. Data for the mlh1 rad18 strain (AID 175); details: S. cerevisiae mlh1 rad18 strain growth inhibition, stronger effect = higher value
Procedure, shortened: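 Cells of a genetically altered yeast strain, deficient in DNA damage repair, were treated with compound. Their growth was then compared with that of vehicle-treated cultures to give inhibition.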

[7] = at 5.0 µM (retest, dose inferred, filed as 0.5)
[8] = at 50.0 µM (retest, dose inferred, filed as 5.0)

| SMILES | growth inhibition [1, 7] | growth inhibition [1, 8] | growth inhibition ([1]; at 50.0 µM) | growth inhibition [2, 7] | growth inhibition [2, 8] | growth inhibition ([2]; at 50.0 µM) | growth inhibition [3, 7] | growth inhibition [3, 8] | growth inhibition ([3]; at 50.0 µM) | growth inhibition [4, 7] | growth inhibition [4, 8] | growth inhibition ([4]; at 50.0 µM) | growth inhibition [5, 7] | growth inhibition [5, 8] | growth inhibition ([5]; at 50.0 µM) | growth inhibition [6, 7] | growth inhibition [6, 8] | growth inhibition ([6]; at 50.0 µM) |
| --- | --- | --- | --- | --- | --- | --- | --- | --- | --- | --- | --- | --- | --- | --- | --- | --- | --- | --- |
| COC(=O)/C(C#N)=C/c1cc(OC)c(O)cc1Br | 46% | 56% | 48.6% | 31% | 44% | 40% | 44% | 68% | 42.1% | 35% | 43% | 43.8% | 46% | 48% | 46.5% | 54% | 76% (active) | 31.1% |
| CN(C)N=Nc1c(-c2cccs2)n[nH]c1C(F)(F)F | 98% (active) | 99% (active) | 99.4% (active) | 99% (active) | 100% (active) | 99.8% (active) | 100% (active) | 100% (active) | 99.6% (active) | 99% (active) | 99% (active) | 99.5% (active) | 99% (active) | 99% (active) | 99.5% (active) | 99% (active) | 99% (active) | 99.6% (active) |
| NC(=S)NNc1c([N+](=O)[O-])cnn(-c2ccccc2)c1=O | 18% | 30% | 3.85% | -28% | 3% | 3.05% | -27% | -13% | 9.7% | -9% | 16% | 20.3% | -19% | 21% | -4.75% | -22% | -25% | 71.2% (active) |
| N=c1c2ccccc2cc2c3ccccc3ccn12 | 45% | 93% (active) | 97.3% (active) | 47% | 97% (active) | 98% (active) | 56% | 95% (active) | 97.8% (active) | 54% | 93% (active) | 86% (active) | 57% | 95% (active) | 96.5% (active) | 60% | 96% (active) | 96.1% (active) |
| N#CC(NNC(=O)c1ccccc1O)c1c(O)ccc2ccccc12 (stereo not given) | -4% | 59% | 74.3% (active) | 22% | 51% | 38.9% | -5% | 50% | 61.9% | 16% | 62% | 41.4% | 17% | 79% (active) | 56.1% | 4% | 82% (active) | 51.5% |
| CC1C/C(=C\c2ccc(O)c(O)c2)C(=O)/C(=C/c2ccc(O)c(O)c2)C1 (stereo not given) | 22% | 71% (active) | 52.4% | 20% | 67% | 32.3% | 17% | 66% | 47.5% | 7% | 65% | 41% | 16% | 67% | 19.9% | 27% | 84% (active) | 21.6% |
| O=c1cccccc1[O-].O=c1cccccc1[O-].O=c1cccccc1[O-].[Nd+3] | 11% | 11% | 91.9% (active) | 20% | 20% | 91% (active) | 15% | 15% | 89.3% (active) | 3% | 3% | 80.9% (active) | 9% | 9% | 92.5% (active) | 13% | 13% | 87.2% (active) |
| CP(=O)(c1ccccc1)c1ccccc1 | -20% | -17% | 12.3% | -1% | 5% | 13.2% | -21% | -14% | 18.4% | 18% | -12% | 6.05% | -22% | -20% | 5.05% | -24% | -25% | 41.8% |
| Cc1c(N)ccc(O)c1C | 1% | 46% | 87.7% (active) | -1% | 30% | 90.9% (active) | -2% | 37% | 43.2% | -3% | 17% | 86.3% (active) | 1% | 41% | 96.8% (active) | 1% | 35% | 96.6% (active) |
| CCc1ccccc1SC(C)=O | 6% | 55% | 29.9% | 13% | 70% (active) | 62% | 3% | 42% | 44.5% | 11% | 69% | 59.9% | 7% | 77% (active) | 80.9% (active) | 1% | 60% | 65.3% |
| O=C(N/N=C/c1ccccc1[O-])c1ccccc1O.O=C(N/N=C/c1ccccc1[O-])c1ccccc1O.[Mn+2] | 48% | 99% (active) | 99.2% (active) | 39% | 98% (active) | 99.8% (active) | 63% | 100% (active) | 97.7% (active) | 28% | 99% (active) | 99% (active) | 48% | 99% (active) | 99.6% (active) | 40% | 99% (active) | 97.8% (active) |
| Cc1ccc(S(=O)(=O)NCCCSCCO)cc1 | 6% | 45% | 80.2% (active) | -45% | 91% (active) | 84.4% (active) | -12% | 25% | 70.4% (active) | 9% | 57% | 74% (active) | -11% | 63% | 74.2% (active) | -1% | 90% (active) | 54.6% |
| Cc1ccc(NCCN(C)C)c2c(=O)c3ccc(O)cc3sc12 | 56% | 96% (active) | 98.5% (active) | -3% | 82% (active) | 98.9% (active) | -1% | 88% (active) | 93% (active) | -3% | 85% (active) | 63.5% | -1% | 84% (active) | 98.2% (active) | 5% | 94% (active) | 99.2% (active) |
| O=[N+]([O-])c1c[nH]c2ncnc(SCc3ccccc3)c12 | 98% (active) | 98% (active) | 100% (active) | 99% (active) | 99% (active) | 99.3% (active) | 99% (active) | 99% (active) | 99.2% (active) | 86% (active) | 99% (active) | 94.3% (active) | 97% (active) | 99% (active) | 98.7% (active) | 98% (active) | 98% (active) | 98.9% (active) |
| COc1cc(/C=C/C(=N\NC(=O)c2ccccc2)c2sc(Nc3ccc(Cl)c(Cl)c3)nc2C)ccc1O | 49% | 49% | 91.2% (active) | 29% | 29% | 89.8% (active) | 52% | 52% | 89.7% (active) | 14% | 14% | 88.2% (active) | 28% | 28% | 90.5% (active) | 30% | 30% | 88.9% (active) |
| O[C@H](CNCCS)[C@@H](O)CNCCS | -1% | 14% | 78% (active) | 2% | 28% | 54% | -6% | 27% | 80.1% (active) | 17% | 7% | 28.5% | -4% | 17% | 40% | -5% | 3% | 79.3% (active) |
| CCc1ccc(/C(C)=N/NC(N)=S)cc1 | -4% | 89% (active) | 53.6% | -4% | 95% (active) | 19.9% | 3% | 91% (active) | 42.8% | -18% | 74% (active) | 54.8% | -9% | 92% (active) | 34.8% | -2% | 93% (active) | 74.5% (active) |
| O=C1CCCC1CN1CCOCC1 (stereo not given) | 5% | 97% (active) | 75% (active) | -21% | 97% (active) | 75.7% (active) | -32% | 75% (active) | 82% (active) | 6% | 66% | 64.4% | -20% | 96% (active) | 84.5% (active) | -6% | 99% (active) | 83.5% (active) |
| CCc1cccc(C(C)C)c1N1C(=O)C(=O)C(c2nc3ccccc3s2)C(=O)C1=O | 65% | 65% | 85.2% (active) | 23% | 23% | 87.3% (active) | 71% (active) | 71% (active) | 83.8% (active) | 51% | 51% | 85% (active) | 34% | 34% | 86% (active) | 36% | 36% | 88.2% (active) |
| CCNc1ncnc2c1ncn2Cc1ccco1 | -4% | 0% | -1.1% | -3% | 0% | 1.4% | -7% | -3% | 4.8% | 1% | -6% | 71.3% (active) | -2% | 1% | -4.05% | 1% | 1% | -2% |
